Screens as filed in PubChem BioAssay.
Rows were chosen to be rich in hits. Some 9.9% of all compounds tested hit in one or more screens of this group.
MCF10A rerep: inducers of DNA re-replication in MCF 10A breast cells; MCF 10A DNA re-replication, Hoechst nuclear intensity, 48 h; Potency, µM (highest dose often 46.1 µM), hits mostly activators; 350,000 tested, 2.9% active; AID 624296; also: nearly all actives have a fitted effect of over 50% in size
IL-1B inflam inh: blocks inflammasome-driven IL-1 beta release; activity change, % at 57.5 µM; THP-1 LPS/ATP IL-1B secretion, AlphaLISA, 16 h; active compounds read low; 360,000 tested, 4.7% active; AID 743279; in the data active = activity change below about -50%; inconclusive = mostly about -30% to -49%
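THP-1 cells pretreated 1 hr with compounds (up to 57.5 uM final), then stimulated with LPS (250 ng/mL final) plus ATP (1.25 mM final); secreted IL-1B measured by AlphaLISA after 16 hr, decreased signal indicating inhibition.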
KB-3-1 cytotox: kills parental KB-3-1 adenocarcinoma cells; KB-3-1 viability, CellTiter-Glo ATP luminescence, 72 h; 400,000 tested, 1.4% active; Potency, µM (highest dose often 46.1 µM), most hits filed as cytotoxic; also: nearly all actives have a fitted effect of over 60% in size
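Here the drug-naive KB-3-1 line serves as comparator for MDR sub-line selectivity; cells received compound titrations, 72 h at 37 °C, then CellTiter-Glo readout.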
SW480 rerep: inducers of DNA re-replication in SW480 colon cancer cells. SW480 DNA re-replication, Hoechst DNA content imaging, 48 h. Potency, µM (highest dose often 46.1 µM), actives largely listed as activators. 340,000 tested, 1.8% active; also: nearly all actives have a fitted effect of over 55% in size
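Cells (250 per well) received 23 nL compound or DMSO by pin tool and were kept 48 hr at 37 C, 5% CO2. Nuclei were then stained with Hoechst for 40 min and scanned for DNA content.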
KB-V1 MDR tox: kills drug-selected multidrug resistant KB-V1 cells. KB-V1 MDR cells viability, CellTiter-Glo, 72 h. Potency, µM (highest dose often 46.1 µM), usual class: cytotoxic. 400,000 tested, 3.4% active; also: nearly all actives have a fitted effect of over 60% in size
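KB-V1 MDR subline cells in DMEM (phenol-red free, 10% FBS) exposed to compounds in qHTS concentration series for 72 h at 37 degrees C. Viability read by CellTiter-Glo luminescence; concentration-effect curves fitted after normalization and correction.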
Of the large screens only hits and unclear results are named; the others gave an inactive call. Unless noted, calls follow the shape of the dose curve; as a rule, active = well fitted curve in the direction sought with a large enough effect; inconclusive = small, poorly fitted or top-dose-only effect, or another doubt; inactive = no such curve, though single readings can be large; an effect the other way counts as inactive or inconclusive.

COc1ccc(C(=O)Nc2ccc(S(=O)(=O)N3CCN(C)CC3)cc2)cc1[N+](=O)[O-]	MCF10A rerep inconclusive
CN(C)c1ccc(C(CNS(=O)(=O)c2ccc(F)cc2)c2c[nH]c3ccccc23)cc1 (stereo not given)	MCF10A rerep 21µM, IL-1B inflam inh -64, KB-3-1 cytotox inconclusive, KB-V1 MDR tox inconclusive
COc1ccc(CCN(Cc2ccccn2)C(=S)Nc2ccc(C)cc2)cc1OC	KB-3-1 cytotox inconclusive, KB-V1 MDR tox 23µM
Cc1c(Cl)c([N+](=O)[O-])nn1CC(=O)N1CCN(Cc2ccccc2)CC1	none
CCOC(=O)c1c(C)oc2c1c(C(c1cccnc1)N1CCOCC1)c(O)c1ccccc12 (stereo not given)	MCF10A rerep inconclusive, IL-1B inflam inh -110, KB-3-1 cytotox inconclusive, KB-V1 MDR tox inconclusive
Cc1cc(C)cc(OCC(=O)N(Cc2ccccc2)C2CCS(=O)(=O)C2)c1 (stereo not given)	none
COC(=O)C1(c2ccccc2)NC(c2ccc(O)cc2)C2C(=O)N(c3ccc4c(c3)OCO4)C(=O)C21 (stereo not given)	KB-V1 MDR tox inconclusive
COc1ccc(CCNC(=O)CCCN2C(=O)C(c3ccccc3)Oc3cccnc32)cc1OC (stereo not given)	none
O=[N+]([O-])c1ccc(N/N=C/c2sc(N3CCOCC3)nc2-c2ccccc2)c(S(=O)(=O)Nc2ccc(Cl)cc2)c1	MCF10A rerep inconclusive, IL-1B inflam inh inconclusive, KB-3-1 cytotox 2.3µM, SW480 rerep 10µM
COc1ccc(Nc2cc(C)c3cc(NC(=O)c4cc(OC)cc(OC)c4)ccc3n2)cc1	KB-3-1 cytotox 8.2µM, KB-V1 MDR tox inconclusive (no result: MCF10A rerep, IL-1B inflam inh, SW480 rerep)
CN(C)S(=O)(=O)c1cccc(-c2cn3cc(Cl)ccc3n2)c1	KB-V1 MDR tox 16µM
CN[C@H]1C[C@H]2c3cc(-c4ccccc4)ccc3CCN2C(=O)[C@H]1[C@H](C)O	none (no result: MCF10A rerep, SW480 rerep)
CCN(CC)CC(=O)Nc1ccc(-c2ccc(NC(=O)CN(CC)CC)c(OC)c2)cc1OC	MCF10A rerep inconclusive, SW480 rerep inconclusive, KB-V1 MDR tox inconclusive
Cc1cccc(N2CCN(C(=O)CSCc3c(C)noc3C)CC2)c1C	KB-3-1 cytotox 3.66µM, KB-V1 MDR tox 1.84µM
Cn1c(SC(C(=O)Nc2ccc(F)cc2)c2ccccc2)nc2ccccc21 (stereo not given)	IL-1B inflam inh inconclusive, SW480 rerep inconclusive, KB-V1 MDR tox inconclusive
N#Cc1nc(-c2ccc(F)cc2)oc1NCc1cccc2c1OCO2	none
COc1ccc(CNC(=O)c2ccccc2SCC(=O)NCc2ccco2)cc1	none
Cc1ccc(NC(=O)CCN2CCC(Cc3ccccc3)CC2)cc1	IL-1B inflam inh -82.4, KB-V1 MDR tox inconclusive
N#Cc1c(N)n(CCOC(=O)c2cccc([N+](=O)[O-])c2)c2nc3ccccc3nc12	none
COc1cccc(OC)c1OCCCN1CCC(Cc2ccccc2)CC1	IL-1B inflam inh -65
CCOc1ccc2c(c1)nc(SCC(=O)c1ccc(Br)s1)n2C	KB-3-1 cytotox inconclusive, SW480 rerep inconclusive, KB-V1 MDR tox 18.4µM
O=C(/C=C/c1ccccc1)CCN1CCOCC1	MCF10A rerep inconclusive, IL-1B inflam inh -83.5, KB-3-1 cytotox inconclusive, SW480 rerep 8.2µM, KB-V1 MDR tox inconclusive
CN(C)CCNC(=O)CN1C(=O)COc2ccc(S(=O)(=O)N3CCCC3)cc21	none (no result: MCF10A rerep, IL-1B inflam inh, SW480 rerep)
O=C(CCCn1nnnc1CN1CCOCC1)N1CCN(c2ccccc2F)CC1	MCF10A rerep inconclusive (no result: KB-3-1 cytotox, KB-V1 MDR tox)
Cn1c(CNC(=O)CCNC(=O)c2ccc(F)c(F)c2)cc(=O)n(C)c1=O	none
O=C(N/N=C/c1ccc([N+](=O)[O-])o1)c1cn(-c2ccccc2)nc1-c1ccccc1	MCF10A rerep 16µM, KB-V1 MDR tox inconclusive
CCc1cccc(C)c1NC(=S)N(CCN(C)C)C(C)c1cccnc1 (stereo not given)	none
COc1ccccc1CNc1nc(NC(C)C)nc2ccsc12	IL-1B inflam inh -98.2, KB-3-1 cytotox inconclusive, KB-V1 MDR tox 10.3µM (no result: MCF10A rerep, SW480 rerep)
N#Cc1nc(-c2ccco2)oc1N1CCN(c2cccc(Cl)c2)CC1	IL-1B inflam inh -61.9, KB-3-1 cytotox inconclusive
Cn1ccnc1SCc1cc(=O)[nH]c2ccccc12	none
CC(=O)NC(CSC(CC(=O)c1ccco1)c1ccc(C)cc1)C(=O)O (stereo not given)	MCF10A rerep 21µM, SW480 rerep inconclusive
Cc1ccc(C(=O)Nc2ncc([N+](=O)[O-])s2)cc1	IL-1B inflam inh -66.9, KB-3-1 cytotox inconclusive
Cc1ccc2c(c1)c1ccc3c(c1n2C)C(=O)C=CC3=O	MCF10A rerep inconclusive, KB-3-1 cytotox 16.4µM, SW480 rerep inconclusive
CN(C)c1cccc(-c2cnc(N3CCC(c4ncc[nH]4)CC3)s2)c1	none (no result: MCF10A rerep, IL-1B inflam inh, SW480 rerep)
COc1ccc(-c2cc(C(F)(F)F)nc(SCC(=O)NCCCN3CCOCC3)n2)cc1	KB-3-1 cytotox inconclusive
